Most compounds without a hit are left out; they make up all but 2.1% or so of the library.
COUP-TFII inh: NR2F2 (human) inhibition, primary screen; hit rate 0.7% among 370,000; AID 686940; inhibition, % at 8.6 µM; P24468; HEK293T NGFI-A luciferase reporter, luminescence;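 active means inhibition above a per-plate cutoff, mean inhibition of test wells between control levels plus 3 SD, cut at about 38% in these data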;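 further: cells cotransfected with COUP-TFII expression vector driving the NGFI-A reporter; 0% = median of COUP-TF2 test wells and 100% = reporter-only cells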
Target sequence (P24468 whole entry, looked up): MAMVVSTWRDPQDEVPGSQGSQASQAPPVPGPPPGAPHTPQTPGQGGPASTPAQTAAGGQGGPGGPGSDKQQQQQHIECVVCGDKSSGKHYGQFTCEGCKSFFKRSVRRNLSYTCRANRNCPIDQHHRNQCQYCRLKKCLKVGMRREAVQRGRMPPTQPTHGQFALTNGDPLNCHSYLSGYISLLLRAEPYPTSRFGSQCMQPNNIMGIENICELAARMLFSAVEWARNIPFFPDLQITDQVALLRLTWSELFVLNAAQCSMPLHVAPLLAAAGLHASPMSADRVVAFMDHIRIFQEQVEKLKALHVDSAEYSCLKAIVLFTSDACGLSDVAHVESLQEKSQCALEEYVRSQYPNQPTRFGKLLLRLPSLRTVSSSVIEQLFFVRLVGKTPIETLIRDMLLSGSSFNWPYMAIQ
HIV Env fusion: blocks HIV Env-driven cell-cell fusion. HeLa-JRFL Env/CEM21 cell fusion, luciferase. inhibition, % at 12.3 µM. hit rate 1.1% among 360,000;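 active means mean replicate inhibition score of at least 50 and every replicate individually at or above 50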;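 further: 0% = plate neutral controls and 100% = maraviroc near 300 nM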
aDG glyco up: alpha-DG glycosylation activation. Pro5-aDG cells, alpha-DG glycosylation AlphaScreen (IIH6); 0% Pro5, 100% B10-LARGE cell signal. activation, % at 10 µM. hit rate 0.22% among 360,000;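 active means activation of at least 8% versus controls, or a plate z-score of at least 8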;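 further: Pro5 are CHO cells carrying HIG-tagged alpha-DG that lacks glycosylation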
GalR3 antag: blocks the human galanin receptor 3. inhibition, % at 3 µM. HEK293 GalR3-CNG cAMP membrane potential fluorescence; galR3 body fused to GalR1 C-terminus. hit rate 0.44% among 360,000. O60755;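 active means inhibition above the screen-wide average plus 3 SD, cut at about 13% in these data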;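 further: forskolin and galanin both at EC90 stimulate the cells; cAMP rise reported by CNG channel membrane potential dye signal; 0% = forskolin plus galanin with DMSO and 100% = forskolin alone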
Gli-Sufu antag: Gli-Sufu pathway antagonism; Sufu-KO-LIGHT fibroblasts, Gli luciferase reporter luminescence; inhibition, % at 5 µM; hit rate 0.74% among 340,000; AID 588413;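 active means inhibition above about 55%, limit read from the data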;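 further: 0% = DMSO-treated cells and 100% = wells with medium but no cells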
* = called active by the depositor; x = no result given; [ ] = another dose, or the depositor's remark.

SMILES	COUP-TFII inh	HIV Env fusion	aDG glyco up	GalR3 antag	Gli-Sufu antag
CC(C)(C)OC(=O)C1=CC[C@@H](c2ccc(Cl)c(Cl)c2)N(S(=O)(=O)c2ccc(F)cc2)[C@H]1c1cccc(F)c1	-3	93*	0	-2	x
OCCCNc1nc(-c2ccc(Cl)cc2)nnc1-c1ccccc1	9	-15	0	0	-10
COc1ccc2nc(Nc3nc(CSc4nc5ccccc5[nH]4)cc(=O)[nH]3)nc(C)c2c1	7	86*	0	0	-64
Cc1noc(C)c1NC(=O)Nc1ccc2c(c1)CC(=O)N([C@@H](C)CO)C[C@@H](C)[C@@H](CN(C)CC1CCCCC1)O2	x	-29[16.7 µM]	x	x	x
CC(C)CC(COCc1cccc(Cl)c1)N1CCN(C(=O)c2ccc(C(F)(F)F)cc2)CCC1=O (stereo not given)	6	59*	2	-7	12
O=P(OC1CCCCC1)(OC1CCCCC1)C(O)c1c(Cl)cccc1Cl (stereo not given)	-18	59*	0	8	11
C[C@H](CO)N1C[C@H](C)[C@@H](CN(C)CC2CCCCC2)Oc2ccc(NC(=O)c3ccncc3)cc2C1=O	x	-3[16.7 µM]	x	x	x
N#CC(Cc1cccc(CC(C#N)(c2ccccc2)c2ccccc2)c1)(c1ccccc1)c1ccccc1	8	57*	1	-2	19
CC(C)(C)C(=O)Nc1ccc(N2CCN(c3ccc(C(F)(F)F)cn3)CC2)nc1	0	26	0	-4	29
C[C@@H]1CCCCO[C@@H](CN(C)Cc2ccc(C(F)(F)F)cc2)[C@@H](C)CN([C@H](C)CO)C(=O)c2cc(NC(=O)Nc3ccc(F)cc3)ccc2O1	x	-19[16.7 µM]	x	x	x
CN(C(=S)NC1CCCCC1)C1(c2ccccc2Cl)CCCCC1=O (stereo not given)	5	93*	0	-4	-32
CCCC(O)(CCC)C(=O)NN(C(=O)CCl)c1ccccc1	-17	85*	0	-6	2
CC(C)NC(=O)N(C)C[C@@H]1OCCCC[C@@H](C)Oc2ccc(NS(=O)(=O)c3ccc(Cl)cc3)cc2C(=O)N([C@@H](C)CO)C[C@H]1C	x	-52[16.7 µM]	x	x	x
CCc1c(C)nc2c(Br)cccc2c1SCCC#N	24	-1	0	4	10
COCc1c(C#N)c(NCc2cc(OC)c(OC)c(OC)c2)nc(C)c1[N+](=O)[O-]	27	57*	1	-3	10
Cc1ccc(CNc2nc(NCC3CC3)nc3ccsc23)c(C)c1	37	45	1	-10	x
Nc1nc(Nc2cccc(Cl)c2)nc(NCc2ccco2)c1[N+](=O)[O-]	-24	76*	0	-10	11
Cc1ccc(CN2CCC(c3cc(-c4ccc(Cl)cc4)n[nH]3)CC2)cc1	2	11	3	-8	21
C[C@@H]1CN([C@H](C)CO)C(=O)c2cc(NC(=O)Nc3ccc4c(c3)OCO4)ccc2O[C@H]1CN(C)Cc1ccc2c(c1)OCO2	x	-4[16.7 µM]	x	x	x
OCc1ccccc1O[C@@H]1O[C@H](CO)[C@@H](O)[C@H](O)[C@H]1O	2	x	0	-4	-9
COc1cc(/C=N/NC(=O)c2cncc(Br)c2)cc([N+](=O)[O-])c1O	11	11	0	25*	-1
CC12CCC(=O)C=C1CCC1C2CCC2(C)C1CC1C3C(=O)N(Cc4ccccc4)C(=O)C3CC(=O)C12 (stereo not given)	0	61*	0	-5	3
COc1ccc(CN(C)C[C@@H]2Oc3ccc(NC(=O)NC(C)C)cc3C(=O)N([C@H](C)CO)C[C@@H]2C)cc1	x	4[16.7 µM]	x	x	x
COC(=O)c1ccc(Oc2cc(C)nc(NCc3ccccc3)n2)cc1	-17	x	0	-7	8
CC1=C(C(=O)OCc2ccc3c(c2)OCO3)C(c2ccccc2OCc2ccccc2)NC(=O)N1 (stereo not given)	22	61*	0	-3	10
SMILES	COUP-TFII inh	HIV Env fusion	aDG glyco up	GalR3 antag	Gli-Sufu antag
CCCNC(=O)c1cc(C2CCCN(S(=O)(=O)c3cccc4cccnc34)C2)on1 (stereo not given)	-8	11	0	-4	x
C[C@@H](C(=O)Nc1ccc2ccccc2c1)[C@H]1C[C@]1(C)[C@H](NC(=O)c1cccnc1)c1ccccc1	15	68*	x	-8	10
COc1ccc(-c2nc3ccccc3nc2-c2ccccc2)cc1	-6	-5	0	4	-1
NC(=O)COC(=O)c1cccnc1Nc1ccccc1F	-8	-45	0	5	4
CO[C@@H]1CN(C)C(=O)c2cc(NC(=O)Nc3ccc(Cl)cc3)ccc2OC[C@H](C)N(C)C[C@H]1C	x	60*[16.7 µM]	x	x	x
C[C@@H]1CN([C@@H](C)CO)C(=O)c2cc(Br)cnc2O[C@H]1CN(C)C(=O)C1CCOCC1	x	-6[16.7 µM]	x	x	x
COc1ccccc1/C=C/C1(C(=O)NC2CCCC2)CC(=O)N1c1ccc(F)cc1 (stereo not given)	6	131*	0	-8	2
Cc1nc2ccccn2c1-c1csc(Nc2cccc(O)c2)n1	9	-257	0	-4	7
Cc1ccccc1S(=O)(=O)N1C[C@@H]2C(C(=O)C[C@@H]3C(=O)N(C)C(=O)[C@@H]32)[C@@H]1c1ccc(Cl)cc1 (stereo not given in full)	0	61*	0	-5	x
CCOc1ccc2nc(NC(=O)CN3CCC(n4nnc5cc(C(F)(F)F)ccc54)CC3)sc2c1	14	50*	2	-2	14
COc1ccc(CN2CCc3ccccc3C2)c(OC)c1	8	-3	0	-5	13
C=CCC[C@H](Cc1ccc(F)cc1)C(=O)OC[C@@H](NC(=O)[C@H](CC=C)CC(=O)NCCO)C(C)(C)C	1	90*	0	-5	6
COc1ccc(CNC(=O)N(C)C[C@H]2OCc3ccccc3-c3c(n(C)c4ccccc34)C(=O)N([C@H](C)CO)C[C@@H]2C)cc1	x	68*[16.7 µM]	x	x	x
COc1ccc(CCN(Cc2cccs2)S(=O)(=O)c2ccc(S(=O)(=O)N3CCCCCC3)cc2)cc1OC	0	6	0	0	21
O=S1(=O)N[C@H](Cc2ccccc2)COc2cccc(N3CCCC3)c21	1	-21	x	-8	x
Cc1c(NC(=O)c2cc3c(s2)-c2ccccc2OC3)cccc1[N+](=O)[O-]	-3	87*	1	-3	14
COc1ccc(CNC(=O)N(C)C[C@H]2OCc3ccccc3-c3ccccc3C(=O)N([C@H](C)CO)C[C@@H]2C)cc1	x	72*[16.7 µM]	x	x	x
Nc1nnc(-c2cc3ccccc3oc2=O)s1	-26	x	0	0	-29
CC(C)NC(=O)/C(C#N)=C\c1ccc(N(C)C)o1	-11	-17	0	-9	-17
OC(CNc1nc(C(F)(F)F)nc2ccccc12)c1ccccc1 (stereo not given)	1	58*	0	-9	-6
C#CCn1c(S(=O)(=O)Cc2ccc(OC)cc2)nc(-c2ccccc2)c1-c1ccccc1	22	82*	0	-8	18
O=C(C[C@H]1C[C@@H]2c3cc(NC(=O)NC4CCCC4)ccc3O[C@@H]2[C@@H](CO)O1)NCc1ccc2c(c1)OCO2	x	-7[16.7 µM]	x	x	x

Assay outcomes from PubChem.
